Measurements taken from PubChem BioAssay (NCATS).
Records with an inconclusive call do not appear. Values without a mark were called inactive. The source made the active and inactive calls. Calls come from the whole dose curve; as a rule, active = well fitted inhibition curve with a large enough effect; inconclusive = small, poorly fitted or top-dose-only effect; inactive = flat fitted curve, though single readings scatter.

These molecules were tested on 3D7 (assay: qHTS profiling for inhibitors of Plasmodium falciparum proliferation (AID 504749; note: nearly all actives have a fitted effect of over 60% in size;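 for activity, negative = inhibition: 0% = DMSO vehicle and full inhibition = artemisinin control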)). Settings: P. falciparum in erythrocytes, SYBR Green DNA, 72 h; series mostly up to 28.7 µM; activity, negative = inhibition: at the top concentration.
Procedure, shortened: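 Three-day growth assay of blood-stage parasites in erythrocytes (0.3% parasitemia, 2.5% hematocrit) at 37 C, 5% CO2, quantified by SYBR Green DNA staining after overnight detergent lysis.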
Potency is the fitted concentration of half-maximal effect.

Compared with COc1ccc(C(=O)c2ccc(C)cc2)c(O)c1, CC(=O)Nc1ccc(OC(C)=O)cc1 is lower in “activity, negative = inhibition” value: -0.453% for the first, -6.23% for the second.

Going from Cc1c(Cl)cccc1Nc1ncccc1C(=O)O to CN(C)CCCSc1ccccc1NC(=O)/C=C/c1ccccc1, the “activity, negative = inhibition” value falls from -0.833% to -12.6%.

First: c1ccc2c(c1)OCC(CN1CCCCC1)O2 (stereo not drawn)
Second: O=C(O)CC/C=C\CC[C@@H]1[C@@H](N2CCCCC2)[C@@H](O)C[C@@H]1OCc1ccc(-c2ccccc2)cc1
The “activity, negative = inhibition” value of the first is higher: 15.5% for the first, -6.91% for the second.

Compared with CC(C)NCC(O)COc1ccccc1-n1cccc1 (stereo not drawn), CN(Cc1ccccc1)Cc1ccccc1 is higher in “activity, negative = inhibition” value: 0.793% for the first, 1.29% for the second.

Compared with CN1c2c(nc(N)[nH]c2=O)NCC1CNc1ccc(C(=O)NC(CCC(=O)O)C(=O)O)cc1 (stereo not drawn), Cc1cc(C)c(NC(=O)C[C@H](CC(=O)O)c2cccc3ccccc23)c(C(=O)N2CCC3(CCCC3)CC2)c1 is lower in “activity, negative = inhibition” value: 10.3% for the first, 0.916% for the second.

Compared with O=C(O)COc1ccc(CCNS(=O)(=O)c2ccccc2)s1, NC(=O)Oc1ccc(Cc2ccccc2)cc1 is lower in “activity, negative = inhibition” value: 2.86% for the first, 1.56% for the second.

Going from NCCN to NCC(O)CC(=O)O (stereo not drawn), the “activity, negative = inhibition” value falls from 2.8% to -1.18%.

Going from O=C(NCCNCC(O)COc1ccc(O)cc1)N1CCOCC1 (stereo not drawn) to O=C(CCCN1CCN2CCCC2C1)c1ccc(F)cc1 (stereo not drawn), the “activity, negative = inhibition” value rises from 0.996% to 10%.

Compared with NC(=O)[C@@H]1CCCN1C(=O)[C@H](Cc1cnc[nH]1)NC(=O)[C@@H]1CCC(=O)N1, CO/N=C(/C(=O)N[C@@H]1C(=O)N2C(C(=O)O)=C(COC(N)=O)CS[C@H]12)c1ccco1 is lower in “activity, negative = inhibition” value: 14% for the first, -15.9% for the second.

First: Cc1ncc[nH]1
Second: CC(C)c1ncc([N+](=O)[O-])n1C
The “activity, negative = inhibition” value of the first is higher: 5.53% for the first, 3.46% for the second.

First: O=C(NNCNNC(=O)c1ccncc1)c1ccncc1
Second: CC(CNC(=O)c1cccnc1)NC(=O)c1cccnc1 (stereo not drawn)
The “activity, negative = inhibition” value of the first is higher: 10.6% for the first, 1.01% for the second.

First: O=C1c2ccccc2C(=O)C1c1ccc(F)cc1
Second: O=[n+]1ccn([O-])c2ccccc21
The “activity, negative = inhibition” value of the first is lower: -8.16% for the first, -0.915% for the second.

Going from CC1CCC(NC(=O)N(CCCl)N=O)CC1 (stereo not drawn) to CC1(C)S[C@@H]2[C@H](NC(=O)C3(N)CCCCC3)C(=O)N2[C@H]1C(=O)O, the “activity, negative = inhibition” value rises from -5.01% to 14.7%.

Compared with O=P(O)(O)OC[C@H](O)CO, OCC(O)CO is higher in “activity, negative = inhibition” value: -0.739% for the first, 17.2% for the second.

Compared with OC[C@H]1O[C@@H]2O[C@H]3[C@H](O)[C@@H](O)[C@@H](O[C@H]4[C@H](O)[C@@H](O)[C@@H](O[C@H]5[C@H](O)[C@@H](O)[C@@H](O[C@H]6[C@H](O)[C@@H](O)[C@@H](O[C@H]7[C@H](O)[C@@H](O)[C@@H](O[C@H]1[C@H](O)[C@H]2O)O[C@@H]7CO)O[C@@H]6CO)O[C@@H]5CO)O[C@@H]4CO)O[C@@H]3CO, O[C@@H]([C@H](O)[C@H](O)CBr)[C@H](O)CBr is higher in “activity, negative = inhibition” value: -3.73% for the first, -2.72% for the second.

Going from CC(C)OC(=O)Nc1ccc2nc(-c3cscn3)[nH]c2c1 to COC(=O)C(CN)c1c[nH]c2ccc(OC)cc12 (stereo not drawn), the “activity, negative = inhibition” value rises from -10.1% to 0.75%.

Compared with S=C=Nc1ccc(N=C=S)cc1, CCCOC(=O)c1ccccc1O is lower in “activity, negative = inhibition” value: 2.07% for the first, 1.79% for the second.

Compared with CCc1ncnc2cc(OC)c(OC)cc12, CC12CCC(C[N+](C)(CCC[N+](C)(C)C)C1)C2(C)C (stereo not drawn) is higher in “activity, negative = inhibition” value: -3.67% for the first, 0.541% for the second.

In the case of O=C1NCCN1c1ncc([N+](=O)[O-])s1, the “activity, negative = inhibition” value is reported as -17.9% [at 12.8 µM].

CCC(=O)c1ccc2c(c1)N(CCCN1CCN(CCO)CC1)c1ccccc1S2 was tested, and the Potency was 10 µM (active).
